# Results filed as inconclusive are left out. Where a call stands in place of a potency, no number is given. Activity calls are given as the source filed them. The call rests on the fitted dose curve; in most records, active means well fitted inhibition curve with a large enough effect; inconclusive means small, poorly fitted or top-dose-only effect; inactive means flat fitted curve, though single readings scatter.
# Assay: Primary qHTS for inhibitors of nuclear receptor binding SET domain protein 2 (NSD2) in an isogenic RCH-ACV NSD2 p.E1099K mutant (9B) (AID 1645876); further: nearly all actives have a fitted effect of over 70% in size
# Settings: RCH-ACV (leukaemia line) NSD2 E1099K (9B) viability, CellTiter-Glo, 72 h; series mostly up to 44.9 µM
row,Structure (SMILES),Potency
1,CC1CCC2C(C)(C)C(O)CCC2(C)C12Cc1c(O)cc3c(c1O2)C(N)=NC3 (stereo not drawn),inactive
2,O=C(/C=C/c1ccc(O)cc1)OC[C@H]1O[C@@H](OC(=O)/C=C/c2ccccc2)[C@H](O)[C@@H](O)[C@@H]1O,inactive
3,CC1=C2[C@@H]([C@H](C)CC[C@H]2/C=C(\C)C(=O)O)[C@H](O)C1,inactive
4,COC1CCCC/C(C)=C/C2C=C(C)C(C)C3C(CC(C)C)NC(=O)C23C(=O)C1 (stereo not drawn),inactive
5,C=C(C(=O)O)C1CCC(C)C2CCC(=O)OC2(C)C1 (stereo not drawn),inactive
6,CC1=C2C(=O)C=C(CO)[C@@H]2[C@H]2OC(=O)[C@H](C)[C@@H]2[C@@H](O)C1,inactive
7,CCC(C)C(=O)O[C@@H]1[C@@H](O)[C@@H](O[C@H]2O[C@H](CO)[C@@H](O)[C@H](O)[C@H]2O)O[C@H](CO)[C@H]1O (stereo partly drawn),inactive
8,CC1(C)O[C@@H]2C[C@H]3[C@@H]4CCC5=CC(=O)C=C[C@]5(C)[C@H]4[C@@H](O)C[C@]3(C)[C@]2(C(=O)CO)O1,inactive
9,O=C(/C=C/c1ccccc1)OCC1=CC[C@@H]2C(C(=O)O)=CO[C@@H](O[C@@H]3O[C@H](CO)[C@@H](O)[C@H](O)[C@H]3O)[C@H]12,inactive
10,C=CCc1ccc(O[C@@H]2O[C@H](CO)[C@@H](O)[C@H](O)[C@H]2O)c(OC)c1,inactive
11,COc1ccccc1CC(C(=O)O)N(C)C(=O)c1ccccc1 (stereo not drawn),inactive
12,CC(C)=CCc1ccc(Oc2c(O)cc(C)cc2CO)c(C(=O)O)c1O,inactive
13,CC1=C(CC(=O)O)c2cc(F)ccc2C1=Cc1ccc(S(C)(=O)=O)cc1,inactive

# Source: PubChem BioAssay (NCATS)
